# Assay results reported in paper PMC7862700, “An all-to-all approach to the identification of sequence-specific readers for epigenetic DNA modifications on cytosine”.
# Experiments:
# Experiment in all cases: DAPPL (digital affinity profiling via proximity ligation, sequencing); 10 mM Tris-HCl pH 7.5, 50 mM NaCl, 1 mM DTT, 4% glycerol, room temperature, 30 min; GST-TFs on glutathione beads, 16-mer random dsDNA library, 0.1% formaldehyde crosslink after washing; high values mean tight binding
# FLI1 = target: T1, FLI1 (Homo sapiens, UniProt Q01543 1-452); conditions: protein: recombinant; tags: N-terminal GST; dsDNA, one strand shown
# T1 sequence: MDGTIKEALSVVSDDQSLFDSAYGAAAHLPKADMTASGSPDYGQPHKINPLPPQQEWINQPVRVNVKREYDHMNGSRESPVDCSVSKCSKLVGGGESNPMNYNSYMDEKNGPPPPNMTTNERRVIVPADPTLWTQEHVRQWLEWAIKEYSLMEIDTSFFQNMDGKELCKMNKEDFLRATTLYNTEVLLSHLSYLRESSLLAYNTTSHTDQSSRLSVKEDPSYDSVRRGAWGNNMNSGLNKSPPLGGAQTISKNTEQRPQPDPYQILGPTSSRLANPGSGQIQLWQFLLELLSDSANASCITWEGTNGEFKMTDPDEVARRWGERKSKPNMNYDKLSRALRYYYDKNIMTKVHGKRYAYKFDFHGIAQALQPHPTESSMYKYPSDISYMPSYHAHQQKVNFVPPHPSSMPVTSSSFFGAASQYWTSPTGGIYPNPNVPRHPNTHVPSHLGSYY
# Method in brief: (§1)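 Pools of DNA-barcoded human transcription factors, expressed in yeast as GST fusions on glutathione beads and combined with a tag-only sample, were incubated with 200 nmole of a 16-mer random double-stranded DNA library. Incubation took 30 min at room temperature in Tris/NaCl/DTT/glycerol buffer and was followed by washing, 0.1% formaldehyde crosslinking, proximity ligation (BsaI/T4 ligase, 1 h, 37 °C), PCR amplification and sequencing on an Illumina NextSeq500. Binding signal is the ratio of a hexamer's read frequency for a factor to its frequency for the tag-only sample.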
# ELK1 = target: T2, ELK1 (Homo sapiens, UniProt P19419 1-428); conditions: protein: recombinant; tags: N-terminal GST; dsDNA, one strand shown
# T2 sequence: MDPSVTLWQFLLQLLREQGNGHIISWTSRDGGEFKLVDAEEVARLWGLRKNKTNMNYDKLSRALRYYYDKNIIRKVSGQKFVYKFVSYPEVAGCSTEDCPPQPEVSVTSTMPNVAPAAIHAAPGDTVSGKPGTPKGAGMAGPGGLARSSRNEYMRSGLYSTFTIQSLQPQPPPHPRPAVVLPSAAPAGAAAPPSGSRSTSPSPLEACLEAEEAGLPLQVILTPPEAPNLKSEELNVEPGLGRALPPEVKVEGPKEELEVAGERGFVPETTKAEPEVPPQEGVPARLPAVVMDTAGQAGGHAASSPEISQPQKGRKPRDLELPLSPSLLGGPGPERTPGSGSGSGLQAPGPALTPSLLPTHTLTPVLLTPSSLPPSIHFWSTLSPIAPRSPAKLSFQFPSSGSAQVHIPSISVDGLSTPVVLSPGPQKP
# Method in brief: as §1
# GABPA = target: T3, GABPA (Homo sapiens, UniProt Q06546 1-454); conditions: protein: recombinant; tags: N-terminal GST; dsDNA, one strand shown
# T3 sequence: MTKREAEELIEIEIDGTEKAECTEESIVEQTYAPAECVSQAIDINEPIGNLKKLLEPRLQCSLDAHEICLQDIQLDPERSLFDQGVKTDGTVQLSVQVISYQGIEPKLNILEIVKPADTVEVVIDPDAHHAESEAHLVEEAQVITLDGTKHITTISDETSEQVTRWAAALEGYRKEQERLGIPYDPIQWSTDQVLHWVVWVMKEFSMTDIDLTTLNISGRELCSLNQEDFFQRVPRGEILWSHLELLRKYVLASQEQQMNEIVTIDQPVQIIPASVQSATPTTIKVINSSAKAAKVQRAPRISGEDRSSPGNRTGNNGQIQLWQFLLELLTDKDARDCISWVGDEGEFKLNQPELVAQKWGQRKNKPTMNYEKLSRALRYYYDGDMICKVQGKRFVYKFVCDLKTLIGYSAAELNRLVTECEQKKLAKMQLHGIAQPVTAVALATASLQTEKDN
# Method in brief: as §1
# ERG = target: T4, ERG (Homo sapiens, UniProt P11308 1-479); conditions: protein: recombinant; tags: N-terminal GST; dsDNA, one strand shown
# T4 sequence: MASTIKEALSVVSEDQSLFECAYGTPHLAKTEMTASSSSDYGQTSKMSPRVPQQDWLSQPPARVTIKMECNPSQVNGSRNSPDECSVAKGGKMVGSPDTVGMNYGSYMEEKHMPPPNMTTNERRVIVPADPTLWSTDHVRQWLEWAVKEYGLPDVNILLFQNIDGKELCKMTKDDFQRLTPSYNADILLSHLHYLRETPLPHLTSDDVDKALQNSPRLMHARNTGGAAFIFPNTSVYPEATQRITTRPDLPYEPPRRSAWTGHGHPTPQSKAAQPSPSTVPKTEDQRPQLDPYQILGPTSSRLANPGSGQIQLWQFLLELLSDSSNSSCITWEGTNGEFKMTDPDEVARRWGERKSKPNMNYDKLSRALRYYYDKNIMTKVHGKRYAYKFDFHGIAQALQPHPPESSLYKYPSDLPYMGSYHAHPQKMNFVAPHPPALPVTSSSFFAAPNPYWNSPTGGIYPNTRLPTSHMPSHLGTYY
# Method in brief: as §1
# ELF1 = ELF1 (Homo sapiens, UniProt P32519 1-619); conditions: protein: recombinant; tags: N-terminal GST; dsDNA, one strand shown
# ELF1, sequence (P32519 whole entry): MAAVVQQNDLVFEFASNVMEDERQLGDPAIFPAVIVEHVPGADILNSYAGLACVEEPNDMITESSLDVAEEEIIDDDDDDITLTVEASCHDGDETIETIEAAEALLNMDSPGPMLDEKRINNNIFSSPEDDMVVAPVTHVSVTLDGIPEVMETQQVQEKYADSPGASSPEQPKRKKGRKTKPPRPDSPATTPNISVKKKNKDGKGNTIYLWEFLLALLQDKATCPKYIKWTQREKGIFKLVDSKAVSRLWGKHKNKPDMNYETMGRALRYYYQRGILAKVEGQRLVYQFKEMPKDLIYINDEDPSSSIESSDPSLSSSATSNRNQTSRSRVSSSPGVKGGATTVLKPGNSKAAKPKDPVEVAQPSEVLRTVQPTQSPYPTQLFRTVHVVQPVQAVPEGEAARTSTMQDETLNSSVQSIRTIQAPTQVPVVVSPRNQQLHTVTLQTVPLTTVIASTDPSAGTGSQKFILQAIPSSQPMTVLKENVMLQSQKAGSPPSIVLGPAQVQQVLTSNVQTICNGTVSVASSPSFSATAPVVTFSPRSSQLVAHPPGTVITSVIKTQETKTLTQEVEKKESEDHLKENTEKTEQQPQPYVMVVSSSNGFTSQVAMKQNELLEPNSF
# Method in brief: as §1
# EHF = target: T5, EHF (Homo sapiens, UniProt Q9NZC4 1-300); conditions: protein: recombinant; tags: N-terminal GST; dsDNA, one strand shown
# T5 sequence: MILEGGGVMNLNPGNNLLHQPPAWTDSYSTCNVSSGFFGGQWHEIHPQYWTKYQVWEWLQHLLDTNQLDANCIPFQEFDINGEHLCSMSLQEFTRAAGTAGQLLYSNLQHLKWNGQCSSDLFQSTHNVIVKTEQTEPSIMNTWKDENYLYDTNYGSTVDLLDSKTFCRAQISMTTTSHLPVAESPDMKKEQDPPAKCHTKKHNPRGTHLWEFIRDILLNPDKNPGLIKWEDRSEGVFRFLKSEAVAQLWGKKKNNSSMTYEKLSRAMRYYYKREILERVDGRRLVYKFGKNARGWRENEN
# Method in brief: as §1
# SPI1 = SPI1 (Homo sapiens, UniProt P17947 1-270); conditions: protein: recombinant; tags: N-terminal GST; dsDNA, one strand shown
# Method in brief: as §1
# SPIB = SPIB (Homo sapiens, UniProt Q01892 1-262); conditions: protein: recombinant; tags: N-terminal GST; dsDNA, one strand shown
# SPIB, sequence (Q01892 whole entry): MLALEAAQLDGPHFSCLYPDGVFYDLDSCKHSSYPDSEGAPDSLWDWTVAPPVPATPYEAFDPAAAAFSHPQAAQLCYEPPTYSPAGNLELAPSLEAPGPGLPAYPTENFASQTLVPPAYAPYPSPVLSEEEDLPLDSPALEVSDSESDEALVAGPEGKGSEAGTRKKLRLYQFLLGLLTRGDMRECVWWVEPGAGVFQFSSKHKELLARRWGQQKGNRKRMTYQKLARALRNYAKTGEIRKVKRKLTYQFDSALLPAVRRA
# Method in brief: as §1
# ELK3 = target: T6, ELK3 (Homo sapiens, UniProt P41970 1-407); conditions: protein: recombinant; tags: N-terminal GST; dsDNA, one strand shown
# T6 sequence: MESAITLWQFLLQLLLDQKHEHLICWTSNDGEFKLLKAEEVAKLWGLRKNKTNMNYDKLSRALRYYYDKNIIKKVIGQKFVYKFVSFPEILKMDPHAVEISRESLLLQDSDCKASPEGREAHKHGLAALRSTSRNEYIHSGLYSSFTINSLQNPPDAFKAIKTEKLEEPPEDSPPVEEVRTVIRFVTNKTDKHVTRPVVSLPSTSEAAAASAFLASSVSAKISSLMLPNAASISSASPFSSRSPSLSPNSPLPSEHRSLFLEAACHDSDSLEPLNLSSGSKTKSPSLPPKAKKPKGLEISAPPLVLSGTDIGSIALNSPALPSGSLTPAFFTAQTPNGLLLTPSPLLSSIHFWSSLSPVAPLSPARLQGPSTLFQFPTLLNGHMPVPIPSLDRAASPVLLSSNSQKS
# Method in brief: as §1
# FEV = target: T7, FEV (Homo sapiens, UniProt Q99581 1-238); conditions: protein: recombinant; tags: N-terminal GST; dsDNA, one strand shown
# T7 sequence: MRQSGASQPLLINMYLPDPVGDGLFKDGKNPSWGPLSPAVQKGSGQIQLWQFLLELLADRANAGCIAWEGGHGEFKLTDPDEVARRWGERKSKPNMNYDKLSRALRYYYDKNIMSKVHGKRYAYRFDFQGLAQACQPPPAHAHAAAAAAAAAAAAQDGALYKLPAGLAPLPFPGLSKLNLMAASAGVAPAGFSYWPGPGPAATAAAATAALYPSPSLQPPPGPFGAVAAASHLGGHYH
# Method in brief: as §1
# ETV5 = ETV5 (Homo sapiens, UniProt P41161 1-510); conditions: protein: recombinant; tags: N-terminal GST; dsDNA, one strand shown
# ETV5, sequence (P41161 whole entry): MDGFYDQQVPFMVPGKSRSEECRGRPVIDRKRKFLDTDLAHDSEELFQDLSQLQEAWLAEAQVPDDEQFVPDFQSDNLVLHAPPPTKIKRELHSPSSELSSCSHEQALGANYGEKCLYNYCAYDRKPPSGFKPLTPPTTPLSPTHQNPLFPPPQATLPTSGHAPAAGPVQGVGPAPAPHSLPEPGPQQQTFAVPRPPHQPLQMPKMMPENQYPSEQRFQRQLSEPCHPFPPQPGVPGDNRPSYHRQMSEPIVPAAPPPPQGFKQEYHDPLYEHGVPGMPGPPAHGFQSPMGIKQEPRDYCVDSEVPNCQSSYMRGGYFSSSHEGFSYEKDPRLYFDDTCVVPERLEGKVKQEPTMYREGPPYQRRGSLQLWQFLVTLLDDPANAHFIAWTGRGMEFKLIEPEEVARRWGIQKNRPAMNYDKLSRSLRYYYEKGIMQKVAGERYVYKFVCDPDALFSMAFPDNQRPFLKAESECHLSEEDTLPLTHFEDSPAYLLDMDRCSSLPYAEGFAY
# Method in brief: as §1
# HSF1 = HSF1 (Homo sapiens, UniProt Q00613 1-529); conditions: protein: recombinant; tags: N-terminal GST; chain copies: 3; dsDNA, one strand shown
# HSF1, sequence (Q00613 whole entry): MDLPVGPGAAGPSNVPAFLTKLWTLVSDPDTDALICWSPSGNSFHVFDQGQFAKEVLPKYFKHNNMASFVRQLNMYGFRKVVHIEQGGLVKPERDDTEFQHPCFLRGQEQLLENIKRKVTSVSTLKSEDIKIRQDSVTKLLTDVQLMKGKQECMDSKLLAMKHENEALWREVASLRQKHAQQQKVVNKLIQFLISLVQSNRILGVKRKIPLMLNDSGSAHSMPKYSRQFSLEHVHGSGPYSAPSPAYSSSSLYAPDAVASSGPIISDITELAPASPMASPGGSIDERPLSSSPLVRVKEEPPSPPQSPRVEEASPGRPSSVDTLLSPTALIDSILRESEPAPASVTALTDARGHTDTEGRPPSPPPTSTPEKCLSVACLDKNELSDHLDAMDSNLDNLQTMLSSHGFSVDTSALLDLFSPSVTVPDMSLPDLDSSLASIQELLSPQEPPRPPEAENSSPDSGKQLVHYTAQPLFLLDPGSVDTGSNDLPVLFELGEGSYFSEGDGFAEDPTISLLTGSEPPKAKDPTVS
# Method in brief: as §1
# SPIC = target: T8, SPIC (Homo sapiens, UniProt Q8N5J4 1-248); conditions: protein: recombinant; tags: N-terminal GST; dsDNA, one strand shown
# T8 sequence: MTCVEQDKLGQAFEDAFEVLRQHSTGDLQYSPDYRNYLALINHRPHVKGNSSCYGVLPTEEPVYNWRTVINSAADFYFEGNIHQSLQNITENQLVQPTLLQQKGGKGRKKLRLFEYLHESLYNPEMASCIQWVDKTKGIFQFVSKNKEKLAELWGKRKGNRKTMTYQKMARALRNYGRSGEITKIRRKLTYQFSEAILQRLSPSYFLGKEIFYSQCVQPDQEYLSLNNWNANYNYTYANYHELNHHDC
# Method in brief: as §1
# ELF4 = ELF4 (Homo sapiens, UniProt Q99607 1-663); conditions: protein: recombinant; tags: N-terminal GST; dsDNA, one strand shown
# ELF4, sequence (Q99607 whole entry): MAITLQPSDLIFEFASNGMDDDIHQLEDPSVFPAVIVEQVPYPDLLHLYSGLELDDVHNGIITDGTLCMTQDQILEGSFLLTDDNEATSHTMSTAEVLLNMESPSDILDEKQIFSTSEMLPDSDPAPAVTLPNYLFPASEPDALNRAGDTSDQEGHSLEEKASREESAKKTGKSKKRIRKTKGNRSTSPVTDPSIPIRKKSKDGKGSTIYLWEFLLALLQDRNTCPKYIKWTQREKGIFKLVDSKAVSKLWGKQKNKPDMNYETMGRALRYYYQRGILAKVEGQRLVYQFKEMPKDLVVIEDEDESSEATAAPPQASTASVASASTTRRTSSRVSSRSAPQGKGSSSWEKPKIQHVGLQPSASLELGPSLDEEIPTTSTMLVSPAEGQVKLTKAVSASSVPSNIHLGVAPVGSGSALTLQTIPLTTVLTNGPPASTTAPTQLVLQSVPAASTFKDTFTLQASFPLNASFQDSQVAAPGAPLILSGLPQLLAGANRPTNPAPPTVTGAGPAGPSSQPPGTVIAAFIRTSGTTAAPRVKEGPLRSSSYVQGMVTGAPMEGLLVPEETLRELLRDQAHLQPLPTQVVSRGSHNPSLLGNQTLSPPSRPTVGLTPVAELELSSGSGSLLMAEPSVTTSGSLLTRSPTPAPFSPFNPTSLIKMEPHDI
# Method in brief: as §1
# ELK4 = target: T9, ELK4 (Homo sapiens, UniProt P28324-2 1-405); conditions: protein: recombinant; tags: N-terminal GST; dsDNA, one strand shown
# T9 sequence: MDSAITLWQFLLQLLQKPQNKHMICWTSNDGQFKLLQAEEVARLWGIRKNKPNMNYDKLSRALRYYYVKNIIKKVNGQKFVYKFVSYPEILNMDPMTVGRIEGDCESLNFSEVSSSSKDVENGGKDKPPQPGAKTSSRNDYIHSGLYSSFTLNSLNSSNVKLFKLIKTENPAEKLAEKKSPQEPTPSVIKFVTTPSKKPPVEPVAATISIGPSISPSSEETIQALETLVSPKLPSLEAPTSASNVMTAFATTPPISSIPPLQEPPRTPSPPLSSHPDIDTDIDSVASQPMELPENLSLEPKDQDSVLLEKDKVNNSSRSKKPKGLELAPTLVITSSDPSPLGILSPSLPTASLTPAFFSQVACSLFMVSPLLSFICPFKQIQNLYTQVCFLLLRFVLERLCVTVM
# Method in brief: as §1
# ETV2 = target: T10, ETV2 (Homo sapiens, UniProt O00321 1-342); conditions: protein: recombinant; tags: N-terminal GST; dsDNA, one strand shown
# T10 sequence: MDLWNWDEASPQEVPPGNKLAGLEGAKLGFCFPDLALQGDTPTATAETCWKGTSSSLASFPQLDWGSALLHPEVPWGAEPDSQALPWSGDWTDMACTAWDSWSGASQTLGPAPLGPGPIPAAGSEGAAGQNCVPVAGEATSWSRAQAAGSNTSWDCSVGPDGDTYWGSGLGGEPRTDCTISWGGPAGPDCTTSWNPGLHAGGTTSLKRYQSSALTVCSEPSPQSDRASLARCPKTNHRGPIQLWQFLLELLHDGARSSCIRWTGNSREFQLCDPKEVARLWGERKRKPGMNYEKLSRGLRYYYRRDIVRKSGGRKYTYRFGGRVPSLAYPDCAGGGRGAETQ
# Method in brief: as §1
# ELF3 = target: T11, ELF3 (Homo sapiens, UniProt P78545 1-371); conditions: protein: recombinant; tags: N-terminal GST; dsDNA, one strand shown
# T11 sequence: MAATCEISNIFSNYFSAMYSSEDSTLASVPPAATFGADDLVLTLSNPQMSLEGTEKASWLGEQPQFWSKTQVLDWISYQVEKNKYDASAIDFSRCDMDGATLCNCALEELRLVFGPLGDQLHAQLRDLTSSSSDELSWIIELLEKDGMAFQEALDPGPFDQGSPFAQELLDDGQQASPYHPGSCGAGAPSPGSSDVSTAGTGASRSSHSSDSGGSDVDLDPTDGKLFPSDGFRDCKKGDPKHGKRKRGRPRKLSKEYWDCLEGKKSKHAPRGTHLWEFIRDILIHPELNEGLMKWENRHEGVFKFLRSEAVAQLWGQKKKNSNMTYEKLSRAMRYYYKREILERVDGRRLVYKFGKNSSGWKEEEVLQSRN
# Method in brief: as §1
# CRX = CRX (Homo sapiens, UniProt O43186 1-299); conditions: protein: recombinant; tags: N-terminal GST; dsDNA, one strand shown
# CRX, sequence (O43186 whole entry): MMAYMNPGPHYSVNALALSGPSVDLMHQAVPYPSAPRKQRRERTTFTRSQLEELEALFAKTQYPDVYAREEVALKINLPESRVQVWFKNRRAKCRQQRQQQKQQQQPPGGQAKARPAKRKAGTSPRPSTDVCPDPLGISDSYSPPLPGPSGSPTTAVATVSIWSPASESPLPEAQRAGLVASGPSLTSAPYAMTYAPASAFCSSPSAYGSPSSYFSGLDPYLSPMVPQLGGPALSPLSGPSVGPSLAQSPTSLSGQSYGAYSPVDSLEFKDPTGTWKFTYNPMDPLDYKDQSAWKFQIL
# Method in brief: as §1
# ETV1 = ETV1 (Homo sapiens, UniProt P50549 1-477); conditions: protein: recombinant; tags: N-terminal GST; dsDNA, one strand shown
# ETV1, sequence (P50549 whole entry): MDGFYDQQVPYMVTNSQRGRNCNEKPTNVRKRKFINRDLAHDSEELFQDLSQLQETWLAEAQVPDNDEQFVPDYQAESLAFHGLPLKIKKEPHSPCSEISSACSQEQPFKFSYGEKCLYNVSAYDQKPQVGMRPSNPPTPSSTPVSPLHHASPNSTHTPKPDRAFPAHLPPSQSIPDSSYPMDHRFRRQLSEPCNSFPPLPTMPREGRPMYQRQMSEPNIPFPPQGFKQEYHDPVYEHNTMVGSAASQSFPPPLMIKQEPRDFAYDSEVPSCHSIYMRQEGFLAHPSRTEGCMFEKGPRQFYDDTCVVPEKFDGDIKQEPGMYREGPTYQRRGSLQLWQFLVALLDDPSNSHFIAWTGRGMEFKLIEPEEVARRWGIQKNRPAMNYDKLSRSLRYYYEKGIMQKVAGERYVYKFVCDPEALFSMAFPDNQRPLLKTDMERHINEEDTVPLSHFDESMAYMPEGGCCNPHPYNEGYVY
# Method in brief: as §1
sequence,measurement,setting,value
ACTCGT,binding signal,FLI1,"1.19 fold enrichment (6-mer frequency, TF over GST control)"
same,binding signal,ELK1,"1.37 fold enrichment (6-mer frequency, TF over GST control)"
same,binding signal,GABPA,"1.26 fold enrichment (6-mer frequency, TF over GST control)"
same,binding signal,ERG,"1.19 fold enrichment (6-mer frequency, TF over GST control)"
same,binding signal,ELF1,"1.25 fold enrichment (6-mer frequency, TF over GST control)"
same,binding signal,EHF,"1.26 fold enrichment (6-mer frequency, TF over GST control)"
same,binding signal,SPI1,"1.17 fold enrichment (6-mer frequency, TF over GST control)"
same,binding signal,SPIB,"1.26 fold enrichment (6-mer frequency, TF over GST control)"
same,binding signal,ELK3,"1.19 fold enrichment (6-mer frequency, TF over GST control)"
same,binding signal,FEV,"1.2 fold enrichment (6-mer frequency, TF over GST control)"
same,binding signal,ETV5,"1.22 fold enrichment (6-mer frequency, TF over GST control)"
same,binding signal,HSF1,"1.14 fold enrichment (6-mer frequency, TF over GST control)"
same,binding signal,SPIC,"1.16 fold enrichment (6-mer frequency, TF over GST control)"
same,binding signal,ELF4,"1.3 fold enrichment (6-mer frequency, TF over GST control)"
same,binding signal,ELK4,"1.28 fold enrichment (6-mer frequency, TF over GST control)"
same,binding signal,ETV2,"1.21 fold enrichment (6-mer frequency, TF over GST control)"
same,binding signal,ELF3,"1.25 fold enrichment (6-mer frequency, TF over GST control)"
same,binding signal,CRX,"1.08 fold enrichment (6-mer frequency, TF over GST control)"
same,binding signal,ETV1,"1.13 fold enrichment (6-mer frequency, TF over GST control)"
